Test results from the supplement of paper PMC13380429.
A number with no mark means an inactive call.

System: Vero E6 infected with SARS-CoV-2
Assay: inhibition of SARS-CoV-2 cytopathic effect; higher = more antiviral protection, active = above 15
Details: 48 h

SMILES	inhibition of SARS-CoV-2 cytopathic effect (1 nM)	inhibition of SARS-CoV-2 cytopathic effect (8.33 nM)	inhibition of SARS-CoV-2 cytopathic effect (100 nM)	inhibition of SARS-CoV-2 cytopathic effect (833.33 nM)	inhibition of SARS-CoV-2 cytopathic effect (10000 nM)
CC1=C(/C=C/C(C)=C/C=C/C(C)=C/C=C/C=C(C)/C=C/C=C(C)/C=C/C2=C(C)CCCC2(C)C)C(C)(C)CCC1 [beta-carotene]	-0.41%	1.55%	1.56%	1.85%	-0.57%
NC(=O)CN1C=CCC(C(N)=O)=C1 [caricotamide]	0.48%	2.71%	1.14%	-1.91%	0.44%
Clc1ccc(N/N=C(\c2ccccc2)c2ccccn2)nc1	-0.45%	-0.79%	-1.98%	9.6%	16.5% (active)
Cc1c(F)cc(C(=O)NC2CC2)cc1-c1ccc(C(=O)NCC(C)(C)C)cn1 [losmapimod]	1.3%	0.27%	-1.7%	-4.24%	-5.03%
C=C(C)[C@H]1CN[C@H](C(=O)O)[C@H]1CC(=O)O [kainic-acid]	-1.66%	0.99%	0.37%	-1.94%	-0.79%
Cn1c(COP(=O)(NCCBr)NCCBr)cnc1[N+](=O)[O-]	-3.18%	-1.04%	0.12%	-0.54%	-3.06%
CN(C)C(=O)Oc1cccc([N+](C)(C)C)c1 [neostigmine]	1.41%	0.51%	0.73%	-1.4%	-0.84%
Nc1c(CC(=O)O)cccc1C(=O)c1ccc(Br)cc1 [bromfenac]	-1.88%	0.84%	-0.8%	-0.93%	-0.48%
N=C(N)c1ccc(-c2ccc(-c3ccc(C(=N)N)cc3)o2)cc1 [furamidine]	-2.49%	0.26%	-3.62%	0.94%	2.72%
C/C(=C(\CCOP(=O)(O)O)SC(=O)c1ccccc1)N(C=O)Cc1cnc(C)nc1N [benfotiamine]	0.45%	2.17%	2.51%	1.61%	0.69%
CC(C)CNc1nc(-c2cccc3ncccc23)cn2c(-c3ccc(C(=O)NC4CC4)cc3)cnc12	-3.61%	-1.58%	1.09%	-6.07%	-3.69%
CN(C)Cc1cccc(N/C(=C2\C(=O)Nc3cc(C(N)=O)ccc32)c2ccccc2)c1	-2.86%	2.55%	0.04%	2.08%	2.55%
CCCCOc1ccc(CC(=O)NO)cc1 [bufexamac]	0.27%	-0.68%	0.49%	0%	0.42%
CN(c1ccc(NC(=O)Nc2ccccc2)cc1)S(=O)(=O)c1cnn(-c2ccc(F)cc2)c1	2.37%	2.39%	0.06%	-1.77%	0.18%
CNCCC=C1c2ccccc2C=Cc2ccccc21 [norcyclobenzaprine]	-0.66%	3.83%	-2.37%	-0.19%	-7.92%
Cc1ccc(C(=O)c2cc(O)c(O)c([N+](=O)[O-])c2)cc1 [tolcapone]	-5.06%	-3.82%	-4.1%	0.66%	1.15%
CCc1ccc(/C=C/C(=O)Nc2ccc(C(C)=O)cc2)o1 [heclin]	-2.06%	-1.28%	-7.85%	-6.86%	-5.66%
CC(C)Oc1cccc(CC(=O)N2CCC[C@](CC[N+]34CCC(c5ccccc5)(CC3)CC4)(c3ccc(Cl)c(Cl)c3)C2)c1	1.67%	0.54%	0.54%	4.46%	1.59%
C[C@]12N[C@H](Cc3ccccc31)c1ccccc12 [dizocilpine-(-)]	1.97%	1.82%	1.33%	1.1%	-0.44%
CCOc1cc(C(=O)Nc2ccc(Cl)c(-c3nc4ccccc4[nH]3)c2)cc(OCC)c1OCC	2.95%	2.03%	0.45%	-3.49%	4.29%

SMILES	inhibition of SARS-CoV-2 cytopathic effect (1 nM)	inhibition of SARS-CoV-2 cytopathic effect (8.33 nM)	inhibition of SARS-CoV-2 cytopathic effect (100 nM)	inhibition of SARS-CoV-2 cytopathic effect (833.33 nM)	inhibition of SARS-CoV-2 cytopathic effect (10000 nM)
CCCN(CCC)[C@H]1CCc2cccc(O)c2C1 [8-hydroxy-DPAT]	-1.75%	1.08%	1.06%	-0.13%	-3.59%
Cc1cc2c(C(N)=O)cccc2n1-c1nc2c(c(NCc3ccccc3)n1)COCC2	1.91%	-0.78%	-2.17%	11.2%	-31.7%
O=C(OCCN1CCOCC1)c1cccnc1Nc1cccc(C(F)(F)F)c1 [morniflumate]	-1.61%	-3.25%	-3.87%	-4.12%	-5.47%
CCC(=O)c1cc(-c2ccc(Cl)cc2)n(-c2ccc(S(N)(=O)=O)cc2)c1C	-0.96%	-3.03%	0.71%	-1.12%	3.3%
c1ccc2c(Cc3c[nH]c4ccccc34)c[nH]c2c1 [3,3'-diindolylmethane]	0.74%	0.3%	4.3%	4.76%	3.8%
Fc1ccc(C(OCCN2CCN(C/C=C/c3ccccc3)CC2)c2ccc(F)cc2)cc1	1.02%	1.01%	3.35%	1.4%	0.32%
CN(C)C(=O)Oc1cc(OC(=O)N(C)C)cc(C(O)CNC(C)(C)C)c1 (stereo not given) [bambuterol]	-2.95%	-0.79%	-1.68%	-1.56%	-1.86%
CC(C)C(N)=O [isobutyramide]	4.35%	1.02%	2.22%	2.44%	0.68%
O=C(O)Cc1sc(-c2ccccc2)nc1-c1ccc(Cl)cc1 [fentiazac]	-0.18%	-2.64%	-1.78%	0.61%	1.91%
Cc1ccc(NC(=O)Nc2cc(C(F)(F)F)ccc2F)cc1Nc1ccc2c(c1)NC(=O)/C2=C\c1ccc[nH]1	5.12%	5.28%	5.34%	7.91%	4.87%
C=C1CCN([C@H](C)[C@](O)(Cn2cncn2)c2ccc(F)cc2F)CC1 [efinaconazole]	-0.21%	1.69%	0.85%	0.56%	2.84%
O=c1cc[nH]c(=O)[nH]1 [uracil]	-0.48%	2.2%	2.09%	1.66%	-2.12%
CCCCS(=O)(=O)N[C@@H](Cc1ccc(OCCCCC2CCNCC2)cc1)C(=O)O [tirofiban]	1.63%	1.13%	0.55%	0.26%	2.44%
CCC1NC(=O)c2cc(S(N)(=O)=O)c(Cl)cc2N1 (stereo not given) [quinethazone]	-8.29%	-6.61%	-4.32%	-5.24%	-5.16%
Cc1cc(/C=C2\SC(=O)N(c3ccccc3)C2=O)c(C)n1-c1cccnc1	2.97%	-0.28%	1.31%	1.52%	2.29%
C1CCC2(CC1)CCNCC2 [4,4-pentamethylenepiperidine]	0.06%	0.78%	-1%	1.32%	0.37%
Cc1cccc(C)c1NC(=O)C1CCCCN1C (stereo not given) [mepivacaine]	-3.62%	-1.78%	-2.27%	-0.18%	0.81%
CCCNCC(O)COc1ccccc1C(=O)CCc1ccccc1 (stereo not given) [propafenone]	-2.13%	-0.69%	2.83%	3.83%	-0.5%
CC(C)(COP(=O)(O)OP(=O)(O)OC[C@H]1O[C@@H](n2cnc3c(N)ncnc32)[C@H](O)[C@@H]1OP(=O)(O)O)[C@@H](O)C(=O)NCCC(=O)NCCS [coenzyme-A]	-2.14%	0.97%	2.41%	1.91%	2.93%
OC[C@H]1O[C@@H](Oc2cc3c(O)cc(O)cc3[o+]c2-c2ccc(O)c(O)c2)[C@H](O)[C@@H](O)[C@@H]1O [kuromanin]	-0.56%	0.72%	-0.34%	-2.36%	-4.26%
